High-throughput results as filed in PubChem.
Compounds with a hit are over-represented: about 2.5% of the library has one in this group of screens.
KLF5 inh – kruppel-like factor 5 inhibition; DLD-1 KLF5 promoter-luciferase reporter, luminescence; inhibition, % at 5 µM; 0.23% of 290,000 active; AID 1700;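 active = inhibition above a per-plate limit of that plate's mean compound inhibition plus 3 SD, cut at about 60% in these data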;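 note: 0% = DMSO wells and 100% = LY294002 at 200 µM; higher means less KLF5 promoter-driven luciferase light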
TMEM16A act – activates or potentiates the mouse TMEM16A chloride channel. AID 623877. HEK293 TMEM16A/YFP-H148Q/I152L, iodide quench fluorescence; stronger effect = lower value. Q8BHY3. B-score at 10 µM. 0.3% of 340,000 active;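 active = fluorescence-ratio B-score plate-corrected deviation score at least 3 library SD below zero, with starting fluorescence score within 5 deviations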;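 note: channel opened by trigger with iodide after compound preincubation; score built on the fluorescence ratio of max minus min over baseline; more negative score means more quench and so TMEM16A activation or potentiation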
Target sequence (Q8BHY3 whole entry, looked up): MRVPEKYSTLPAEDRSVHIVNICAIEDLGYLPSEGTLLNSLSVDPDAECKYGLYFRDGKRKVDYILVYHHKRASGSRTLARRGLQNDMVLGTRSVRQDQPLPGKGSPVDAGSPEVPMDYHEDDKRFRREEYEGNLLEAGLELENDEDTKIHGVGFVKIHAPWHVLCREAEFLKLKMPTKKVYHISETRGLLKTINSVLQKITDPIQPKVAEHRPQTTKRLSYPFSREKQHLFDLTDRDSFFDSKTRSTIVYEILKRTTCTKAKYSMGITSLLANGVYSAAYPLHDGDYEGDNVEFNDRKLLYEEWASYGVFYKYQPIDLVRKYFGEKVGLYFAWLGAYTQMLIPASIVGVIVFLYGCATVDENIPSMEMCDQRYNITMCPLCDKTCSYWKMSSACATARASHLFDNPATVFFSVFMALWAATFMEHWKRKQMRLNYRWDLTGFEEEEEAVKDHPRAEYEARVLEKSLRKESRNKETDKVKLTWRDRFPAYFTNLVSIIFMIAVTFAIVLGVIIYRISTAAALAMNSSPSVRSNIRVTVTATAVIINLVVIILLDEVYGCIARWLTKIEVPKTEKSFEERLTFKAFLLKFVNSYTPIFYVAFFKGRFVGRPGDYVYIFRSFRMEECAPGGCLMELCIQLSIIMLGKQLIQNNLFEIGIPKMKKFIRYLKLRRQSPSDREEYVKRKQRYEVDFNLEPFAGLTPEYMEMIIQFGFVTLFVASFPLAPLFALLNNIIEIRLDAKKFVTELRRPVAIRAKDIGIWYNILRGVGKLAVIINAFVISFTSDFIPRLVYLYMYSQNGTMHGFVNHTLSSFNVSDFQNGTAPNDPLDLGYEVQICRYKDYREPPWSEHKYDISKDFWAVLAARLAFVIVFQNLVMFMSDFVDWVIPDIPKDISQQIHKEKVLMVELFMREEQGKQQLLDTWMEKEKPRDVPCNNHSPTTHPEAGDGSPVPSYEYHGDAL
697 NFkB inh – lowers PMA/ionomycin-induced NF-kB signal in 697 B cells. 697 B-cell NF-kB luciferase reporter, 16 h. inhibition, % at 4 µM. 0.33% of 330,000 active; in the data active = inhibition above about 35%
Jurkat NFkB inh – lowers PMA/ionomycin-induced NF-kB signal in Jurkat cells; PMA/ionomycin-induced NF-kB luciferase reporter, luminescence; inhibition, % at 4 µM; 0.53% of 330,000 active; AID 435003; in the data active = inhibition above about 50%
TMEM16A inh – inhibitors of mouse TMEM16A calcium-activated chloride channel; HEK293 TMEM16A/YFP iodide influx fluorescence, ionomycin; normalized B-score (activity score, 25-100; higher = stronger inhibition) at 10 µM; 1.2% of 310,000 active; AID 588511;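 active = ratio plate-corrected score three or more library SD toward inhibition, starting fluorescence score within five deviations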;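 note: score derived from kinetic fluorescence span divided by baseline fluorescence per well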
aSyn UTR inh – 5' untranslated region of α-synuclein, MLPCN primary screen; alpha-synuclein 5'UTR reporter, inhibitor activity; inhibition, % (tested at 7.5 µM); 0.82% of 300,000 active; in the data active = inhibition above about 60%;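 note: H4 neuroglioblastoma cells stably carrying SNCA 5'UTR luciferase fusion; 0% = DMSO wells and 100% = positive control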
Jurkat NFkB conf – inhibitors of the PMA/ionomycin-induced NF-kB reporter in Jurkat cells, retest. shares compounds with Jurkat NFkB inh. Jurkat NF-kB luciferase, 16 h. inhibition, % at 4 µM. 27% of 2,700 active;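 active = inhibition reaching about 45% at 4 µM in either replicate, limit read from the data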;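 note: plate controls were PMA/ionomycin stimulated DMSO wells for no effect and unstimulated DMSO wells for full effect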
An asterisk follows results filed as active.

What do the screens show for `NS(=O)(=O)c1ccc(Sc2nc3ccccc3s2)c([N+](=O)[O-])c1`?
KLF5 inh: -24; TMEM16A act: inactive; 697 NFkB inh: -30; Jurkat NFkB inh: 98*; TMEM16A inh: inactive; aSyn UTR inh: 67*; Jurkat NFkB conf: 89*

How did N#CC1=C2SC=C(c3ccc(Br)cc3)N2CCCC1=O do in these assays?
KLF5 inh: -50; TMEM16A act: inactive; 697 NFkB inh: -179; Jurkat NFkB inh: -210; TMEM16A inh: inactive; aSyn UTR inh: -257; Jurkat NFkB conf: -88

How did COc1cccc(CN2C(=NC(=O)C3CC3)SC3CS(=O)(=O)CC32)c1 (stereo unspecified) do in these assays?
KLF5 inh: -10; TMEM16A act: inactive; 697 NFkB inh: 0; Jurkat NFkB inh: -1; TMEM16A inh: inactive; aSyn UTR inh: -1

Results for O=C(NCCNC(=O)c1ccccc1)c1ccccc1 ?
KLF5 inh: -28; TMEM16A act: inactive; 697 NFkB inh: -12; Jurkat NFkB inh: -2; TMEM16A inh: inactive; aSyn UTR inh: 6

Results for CCCOc1ccc(/C=N/Nc2cc(N3CCOCC3)ncn2)c(O)c1 ?
KLF5 inh: 79*; TMEM16A act: inactive; 697 NFkB inh: -71; Jurkat NFkB inh: 55*; TMEM16A inh: inactive; aSyn UTR inh: 3; Jurkat NFkB conf: 76*

How did CCn1c(=O)c(C(=O)NCc2ccc(F)cc2)c(O)c2ccccc21 do in these assays?
KLF5 inh: -12; TMEM16A act: inactive; 697 NFkB inh: -1; Jurkat NFkB inh: 7; TMEM16A inh: inactive; aSyn UTR inh: 6

What do the screens show for `COc1cc2sc3ccc(-c4ccc(N(C)C)nc4)cc3c(=O)c2cc1OC`?
697 NFkB inh: -161; Jurkat NFkB inh: -159; TMEM16A inh: inactive; aSyn UTR inh: -141; Jurkat NFkB conf: -79

How did Cc1cc(Cl)ccc1OC(C)C(=O)OCC(=O)c1ccc[nH]1 (stereo unspecified) do in these assays?
TMEM16A act: inactive; 697 NFkB inh: 2; Jurkat NFkB inh: 6

Results for Cc1ccnc2c1ccc1c(C)ccnc12 ?
TMEM16A act: inactive; 697 NFkB inh: -27; Jurkat NFkB inh: 76*; Jurkat NFkB conf: 75*

What do the screens show for `CCOC(=O)c1ccc(NC(=O)Nc2ccon2)cc1`?
KLF5 inh: 60; TMEM16A act: inactive; 697 NFkB inh: -7; Jurkat NFkB inh: 58*; TMEM16A inh: inactive; aSyn UTR inh: 64*; Jurkat NFkB conf: 34

Results for O=C(c1ccc(Cl)cc1)c1cc([N+](=O)[O-])ccc1N1CCOCC1 ?
KLF5 inh: -20; TMEM16A act: inactive; 697 NFkB inh: 8; Jurkat NFkB inh: 70*; TMEM16A inh: inactive; aSyn UTR inh: 118*; Jurkat NFkB conf: 41

What do the screens show for `COc1cc(-c2noc(C)c2-c2ccc3[nH]ccc3c2)cc(OC)c1OC`?
KLF5 inh: 41; TMEM16A act: inactive; 697 NFkB inh: -8; Jurkat NFkB inh: 65*; TMEM16A inh: inactive; aSyn UTR inh: -11; Jurkat NFkB conf: 51*

How did Cc1ccc(OC(C)C(=O)Nc2ccc(S(=O)(=O)N3CCOCC3)cc2)cc1 (stereo unspecified) do in these assays?
KLF5 inh: 13; TMEM16A act: inactive; 697 NFkB inh: -7; Jurkat NFkB inh: 9; TMEM16A inh: inactive; aSyn UTR inh: -7

Results for CC(=O)NC12CC3CC(C1)CC(C(=O)OCC(=O)c1cc(C)n(C)c1C)(C3)C2 ?
TMEM16A act: inactive; 697 NFkB inh: -144; Jurkat NFkB inh: -162; Jurkat NFkB conf: -62

What do the screens show for `Cc1ccc(-n2cc(C(=O)c3ccc(F)cc3)nn2)cc1Cl`?
KLF5 inh: -103; TMEM16A act: inactive; 697 NFkB inh: -247; Jurkat NFkB inh: -179; TMEM16A inh: inactive; aSyn UTR inh: -48; Jurkat NFkB conf: -73

How did Cc1ccc(C(=O)c2sc3nsc(C)c3c2N)cc1 do in these assays?
KLF5 inh: -151; TMEM16A act: inactive; 697 NFkB inh: -212; Jurkat NFkB inh: -157; TMEM16A inh: inactive; aSyn UTR inh: -42; Jurkat NFkB conf: -114

How did Cc1ccc(C2=Nc3ccccc3N=C(C(Cl)Cl)C2)cc1 do in these assays?
KLF5 inh: -78; TMEM16A act: inactive; 697 NFkB inh: -149; Jurkat NFkB inh: -162; TMEM16A inh: inactive; aSyn UTR inh: -76; Jurkat NFkB conf: -91

Results for Nc1c(Cl)cc(-c2[nH]c3cc(C(=O)NCCO)ccc3c(=O)c2O)cc1Cl ?
KLF5 inh: -14; TMEM16A act: inactive; 697 NFkB inh: -9; Jurkat NFkB inh: 2; TMEM16A inh: inactive; aSyn UTR inh: -9

Results for Cc1ccc(/C=N/NC(=O)c2c(C)nc3ccc(Br)cn23)cc1 ?
KLF5 inh: 63*; TMEM16A act: inactive; 697 NFkB inh: 10; Jurkat NFkB inh: 50*; TMEM16A inh: inactive; aSyn UTR inh: 80*; Jurkat NFkB conf: 53*

What do the screens show for `CCOC(=O)c1[nH]c(C)c(C(=O)c2cc(F)ccc2F)c1C`?
KLF5 inh: 51; TMEM16A act: inactive; 697 NFkB inh: 14; Jurkat NFkB inh: 77*; TMEM16A inh: inactive; aSyn UTR inh: 74*; Jurkat NFkB conf: 43

Results for CC(=O)Nc1ccc(NS(=O)(=O)c2cc(-c3cnc(C4CC4)o3)ccc2C)cc1 ?
KLF5 inh: -42; TMEM16A act: inactive; 697 NFkB inh: -15; Jurkat NFkB inh: -3; TMEM16A inh: inactive; aSyn UTR inh: -7

Results for Cc1cccc(N/C=C/C(=O)c2cccs2)c1C ?
KLF5 inh: -17; TMEM16A act: inactive; 697 NFkB inh: -180; Jurkat NFkB inh: -167; TMEM16A inh: inactive; aSyn UTR inh: -53; Jurkat NFkB conf: -14

Results for Cc1ccc(S(=O)(=O)N2CCCCC2)cc1NS(=O)(=O)c1ccccc1F ?
TMEM16A act: inactive; 697 NFkB inh: 5; Jurkat NFkB inh: -2

How did CN(C)Cc1ccc(-c2nc3cccc4c3n2CCNC4=O)cc1 do in these assays?
TMEM16A act: inactive; 697 NFkB inh: -11; Jurkat NFkB inh: 57*; TMEM16A inh: inactive; aSyn UTR inh: 22; Jurkat NFkB conf: 7

Results for COc1ccc(-c2noc(-c3ccc(Cl)cc3[N+](=O)[O-])n2)cc1OC ?
KLF5 inh: -32; TMEM16A act: inactive; 697 NFkB inh: -47; Jurkat NFkB inh: -53; TMEM16A inh: inactive; aSyn UTR inh: -118

How did COc1ccc(C(=O)CCNc2ccc(F)cc2)cc1 do in these assays?
KLF5 inh: -45; TMEM16A act: inactive; 697 NFkB inh: -119; Jurkat NFkB inh: 70*; TMEM16A inh: inactive; aSyn UTR inh: -114; Jurkat NFkB conf: -27

Results for Fc1ccccc1/C=N/Nc1nc(-c2ccccn2)nc2ccccc12 ?
KLF5 inh: 16; 697 NFkB inh: -23; Jurkat NFkB inh: 61*; TMEM16A inh: inactive; aSyn UTR inh: 81*; Jurkat NFkB conf: -8
